Experimental findings from PubChem BioAssay AID1022 (Emory University Molecular Libraries Screening Center, 2008) are described below.

Where “and” joins values, the source holds several entries; their conditions need not be identical. Equal values may be shown once. Out of some 220,000 compounds screened, about 3,300 (1.5%) were called active.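 Rule for the calls: active = compounds that cut the protein-peptide binding signal by more than 50% relative to plate controls in a single-dose test; inactive = the rest.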 Many of the other results were omitted from the sample, so actives are more common in it than they were.

Sequence of Induced myeloid leukemia cell differentiation protein Mcl-1 (Homo sapiens) (Q07820 whole entry, looked up): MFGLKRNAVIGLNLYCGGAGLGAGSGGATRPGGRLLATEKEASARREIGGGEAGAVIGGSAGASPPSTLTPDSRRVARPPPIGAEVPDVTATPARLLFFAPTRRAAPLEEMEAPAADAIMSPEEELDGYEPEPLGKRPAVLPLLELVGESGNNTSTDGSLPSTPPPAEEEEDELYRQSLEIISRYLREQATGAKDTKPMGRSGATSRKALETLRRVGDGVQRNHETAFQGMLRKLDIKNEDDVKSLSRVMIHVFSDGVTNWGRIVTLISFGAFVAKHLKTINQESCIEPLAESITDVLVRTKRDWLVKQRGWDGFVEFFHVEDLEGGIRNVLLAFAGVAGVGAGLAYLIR

The experiment has as its target Induced myeloid leukemia cell differentiation protein Mcl-1 (Homo sapiens) (UniProt Q07820). The experiment is described as follows: disruptors of Mcl-1 and Noxa BH3 peptide – biochemical, TR-FRET, 1536-well, primary screen (AID 1022).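 Note: His-tagged Mcl-1 with rhodamine Noxa BH3 peptide and terbium anti-His antibody; 0% = Mcl-1 plus Noxa peptide wells and 100% = peptide-only wells.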 The conditions noted are these: TR-FRET Mcl-1/Noxa peptide binding, 2 h; at 21.7 µM; hits give high values.
Regarding `CSc1sc(C(=O)NNC(=O)c2ccc(Cl)cc2)c2c1C=CCC2`, the inhibition (in general, the change of the read-out against control, counted positive when it falls) was 0.01% (inactive).

For `O=[N+]([O-])c1cc(S(=O)(=O)Nc2cccc(Cl)c2)ccc1N=Nc1c(O)[nH]c2ccccc12`, the inhibition was 71.3% (active).

In the case of `C=CCN(c1ccccc1C(=O)NCC(=O)OCC)S(=O)(=O)c1ccc(C)cc1`, the inhibition was 8.19% (inactive).

For `O=S(=O)(/C=C/c1ccccc1)NCCc1ccccn1`, the inhibition was 70% (active).

On to `Cc1cc(-c2n[nH]c(=S)n2/N=C/c2ccco2)n[nH]1`, for which the inhibition is 5.82% (inactive).

On to `CC1=C/C(=N\S(=O)(=O)c2ccccc2)C(C(C)C)=CC1=O`, for which the inhibition is 17% (inactive).

For `CC(C)c1ccc(Nc2nnc(SCC(=O)c3nnc(-c4ccccc4)o3)s2)cc1`, the inhibition was 104% (active).

For `COc1cc(OC)c(C(=O)Nc2ccc(N(C)C)cc2)cc1OC`, the inhibition is 51.8% (active).

On to `O=C(NCC1CCCO1)/C(=C\c1ccco1)NC(=O)c1ccccc1` (stereo not given), for which the inhibition is 4.51% (inactive).

Turning to `Cc1ccc(/C=N/NC(=O)CN2CCN(Cc3ccccc3)CC2)s1`, the inhibition was 14.9% (inactive).

For `COc1ccc2nc(Nc3nc(-c4ccncc4)cs3)sc2c1`, the inhibition is 43.5% (inactive).

As to `O=C1/C(=C/c2ccc3c(c2)OCO3)CCC/C1=C\c1ccc2c(c1)OCO2`, the inhibition is -7.31% (inactive).

In the case of `CC12CN3CCN(CC(C3)/C1=N\NC(=O)c1ccccc1N)C2`, the inhibition was 15.5% (inactive).

`Cc1nn(Cc2ccc(Cl)cc2)c(Cl)c1/C=N/NC(=O)CNc1ccccc1F`: the inhibition is 5.98% (inactive).

Regarding `COc1ccc(N2C(=O)c3ccccc3NC2c2ccc(OC)c(CN3CCOCC3)c2)cc1` (stereo not given), the inhibition was 7.79% (inactive).

`COc1cccc(OC)c1CN(C)C(=O)c1cnccc1C(F)(F)F`: the inhibition was -21.5% (inactive).

Turning to `c1ccc(C2=Nc3cccc4cccc(c34)N2)cc1`, the inhibition was 37% (inactive).

On to `Cc1[nH]n(-c2ccccc2)c(=O)c1N=Nc1ccccc1C(=O)N1CCCCC1`, for which the inhibition is 11.2% (inactive).

On to `CC(C)(C)C(=O)OCc1nc(-c2ccc(O)c(O)c2)cs1`, for which the inhibition is 46.4% (inactive).

As for `CSc1n[nH]c(=S)n1N`, the inhibition is -7.77% (inactive).

On to `COc1cc(/C=N/Nc2nn3cnnc3c3ccccc23)cc(OC)c1OC`, for which the inhibition is 52.5% (active).

Consider `CCCCSc1nnc2c(n1)OC=Nc1ccccc1-2`, for which the inhibition was 12.5% (inactive).

`O=[N+]([O-])c1ccc(N=Cc2c(O)ccc3ccccc23)cc1`: the inhibition was -1.02% (inactive).

As for `COC(=O)c1ccc(S(=O)(=O)NCc2ccccc2)n1C`, the inhibition was 8.72% (inactive).

For `CCn1c(SCC(=O)Nc2sc(C)c(C)c2C#N)nnc1C1CC1`, the inhibition was 29.1% (inactive).

Take `O=C(C1=C(O)C(=O)N(Cc2ccccc2)C1c1ccco1)c1ccco1` (stereo not given): the inhibition is 24.5% (inactive).

For the compound `Cc1ccc(NS(=O)(=O)c2ccc(N/N=C/c3ccccc3OCC(=O)O)c([N+](=O)[O-])c2)c(C)c1`, the inhibition was 56.7% (active).

For the compound `CCOc1ccc(/C=N/Nc2nncc(-c3ccccc3)n2)cc1OC`, the inhibition is 14.2% (inactive).

For `Cc1ccc(-c2c[n+](CC(=O)Nc3ccccc3)c3n2CCC3)cc1`, the inhibition was -9.73% (inactive).

`O=C(NCCc1ccccc1)Oc1ccc(Cl)cc1`: the inhibition is 7.49% (inactive).

With `Cc1cc(C)c(C2C3=C(Nc4c2c(C)nn4-c2ccccn2)c2ccccc2C3=O)c(C)c1` (stereo not given), the inhibition was 12.5% (inactive).

As to `Cc1nc(N)sc1N=Nc1c(C)n(C)n(-c2ccccc2)c1=O`, the inhibition is 13% (inactive).

As to `O=C(Nc1cccc2c1N(C(=O)c1ccco1)CCC2)c1ccco1`, the inhibition was 18.1% (inactive).

On to `COc1ccc2c(CN3CCN(S(=O)(=O)c4cccs4)CC3)cc(=O)oc2c1`, for which the inhibition was -3.37% (inactive).

As to `Nc1nc(SCc2ccccc2Cl)n[nH]1`, the inhibition is -21.7% (inactive).

With `N#CCC(=O)N/N=C/c1cn(Cc2ccc3ccccc3c2)c2ccccc12`, the inhibition is 27.9% (inactive).

With `COc1ccc(OCC(=O)Nc2ccc(N3CCC(C)CC3)cc2)cc1`, the inhibition is 5.22% (inactive).

Consider `O=C(Nc1ccc(F)cc1F)N1CCCN(CCOc2ccccc2)CC1`, for which the inhibition was 9.38% (inactive).

For the compound `O=C(O)COCC(=O)NCc1csc2ccc(Cl)cc12`, the inhibition is 11.9% (inactive).

As to `CC(=O)Nc1ccc(NC(=O)CSc2ncnc3c2cnn3Cc2ccccc2)cc1`, the inhibition was 9.1% (inactive).

As for `CC(C)(C)NC(=O)NCc1ccco1`, the inhibition is 8.79% (inactive).

For the compound `Cc1c(C(=O)N/N=C/c2ccccc2)[nH]c2c([N+](=O)[O-])cccc12`, the inhibition is 21% (inactive).

Take `CN(CC(=O)NCCc1ccccn1)S(=O)(=O)c1ccc(Cl)cc1`: the inhibition is 0.36% (inactive).

`CC(C)Cc1nnc(NC(=O)CCC(=O)Nc2ccc3cn[nH]c3c2)s1`: the inhibition is 32.1% (inactive).

For the compound `Cc1cccc(N(CC(=O)N=Nc2c(O)[nH]c3ccccc23)S(C)(=O)=O)c1C`, the inhibition is 9.08% (inactive).

`C/C(=C\c1ccco1)C1Nc2cccc3cccc(c23)N1`: the inhibition was 74.9% (active).

As to `COC(=O)c1cc(=O)n(-c2c(Cl)cc(C(F)(F)F)cc2Cl)[nH]1`, the inhibition was 3.78% (inactive).

Take `Clc1cccc(-c2nc3nc4ccccc4nc3n2Cc2ccco2)c1`: the inhibition is 4.89% (inactive).

Consider `CCOC(=O)CN(C(=O)COc1nc(-c2ccccc2)cc(C)c1C#N)c1ccc(F)cc1`, for which the inhibition is 7.27% (inactive).

For `CCC(=O)N1CCCc2ccccc21`, the inhibition is -6.7% (inactive).

`COc1ccc(C(=O)CSc2nnc(COc3ccccc3)n2Cc2ccco2)cc1`: the inhibition was 17.5% (inactive).

Consider `CN(C)c1ccc(/C=N\S(=O)(=O)c2ccccc2)cc1`, for which the inhibition was 2.37% (inactive).

With `O=C(NC1CCCCC1)N1CCc2[nH]c3ccccc3c2C1`, the inhibition was -13% (inactive).

As for `O=C(/C=C/c1ccccc1[N+](=O)[O-])OC1CCCCC1=O` (stereo not given), the inhibition was 5.64% (inactive).

For `COc1cc(C(CCN2CCN(c3ccccc3)CC2)c2c(OC)cc(OC)c3ccc(=O)oc23)cc(OC)c1OC` (stereo not given), the inhibition is 12.8% (inactive).

For `Cc1ccc(C2C3=C(Nc4[nH]n(-c5ccccc5)c(=O)c42)c2ccccc2C3=O)cc1` (stereo not given), the inhibition was 69% (active).

In the case of `O=C(O)/C=C/C(=O)NNc1ccc([N+](=O)[O-])cc1`, the inhibition is 54.4% (active).

As for `COc1ccc(C/C(N)=N/OC(=O)c2ccco2)cc1OC`, the inhibition was 64.8% (active).

For the compound `CN=c1scc(-c2cc(OC)ccc2OC)n1/N=C/c1c(C)[nH]c2ccccc12`, the inhibition is 56.7% (active).

As to `CCOC(=O)C1CCN(C(=O)Nc2cccc(OC)c2)CC1`, the inhibition is -13.3% (inactive).

On to `CCOC(=O)C1(S(=O)(=O)c2ccccc2)CCN(Cc2ccccc2)CC1`, for which the inhibition is 10.4% (inactive).

With `CCc1ccc2nc3sc(C(=O)Nc4nnc(CC)s4)c(N)c3cc2c1`, the inhibition was 90.1% (active).

Take `O=C1CCCCC1C(=O)c1ccccc1` (stereo not given): the inhibition is 95% (active).

For the compound `CCCCN1C(=O)/C(=C/C=C2/C=Cc3ccccc3N2CC)SC1=S`, the inhibition was 25.9% (inactive).

Consider `O=C(Cn1c[n+](CC(=O)c2ccc([N+](=O)[O-])cc2)cn1)c1ccc([N+](=O)[O-])cc1`, for which the inhibition was 27.4% (inactive) and -7.77% (inactive).

Take `Cc1ccnc(N2CCC(C(=O)NC3CCCCCC3)CC2)n1`: the inhibition is -9.93% (inactive).

For `COc1cccc(C2Nc3cccc4cccc(c34)N2)c1`, the inhibition is 34.5% (inactive).

Regarding `COc1ccc(OC)c(N=Cc2c(O)[nH]c3ccccc23)c1`, the inhibition is 20.4% (inactive).

With `N#Cc1ccccc1CN1C(=O)S/C(=C/c2cccn2-c2cccc(C(=O)O)c2)C1=O`, the inhibition was 66.4% (active).

On to `OC(c1ccccc1)C(CN1CCOCC1)c1ccccc1` (stereo not given), for which the inhibition was 6.74% (inactive).

As for `CN(C)C(=S)Nc1ccc(Br)cc1Cl`, the inhibition was -1.61% (inactive).

`COc1cc(OC)c(-n2cc(-c3ccc(Cl)cc3)[nH]c2=O)cc1Cl`: the inhibition is 55.4% (active).

With `CN1CCN(c2ccc(S(=O)(=O)Nc3ccccc3)cc2[N+](=O)[O-])CC1`, the inhibition was -7.35% (inactive).

On to `O=C(NCc1ccccc1Cl)NC(=O)c1csc([N+](=O)[O-])c1`, for which the inhibition was -17.3% (inactive).

For `COc1ccc(C(=O)OCC(=O)c2ccc(C)c(S(=O)(=O)N3CCOCC3)c2)cc1OC`, the inhibition was -9.99% (inactive).

Take `CCS(=O)(=O)C1=NSC2=NC(=O)/C(=C\c3cc(C)n(-c4cccc(OC)c4)c3C)C(=N)N21`: the inhibition is 37.6% (inactive).

Regarding `COc1ccccc1CNC(=O)Cn1c(=O)oc2cc(Cl)ccc21`, the inhibition was -8.08% (inactive).

`CCc1nnc(NC(=O)c2cccc(S(=O)(=O)N(C)c3ccc(OC)cc3)c2)s1`: the inhibition was 10.9% (inactive).

`O=c1oc(-c2ccccc2NS(=O)(=O)c2ccc(Cl)cc2)nc2ccccc12`: the inhibition is -43.7% (inactive).

Consider `COc1ccc(C(=O)O/N=C(\N)Cc2ccc(Cl)cc2Cl)cc1OC`, for which the inhibition is 6.09% (inactive).

As for `C=C(C)COc1ccc(-c2nc(N)ncc2-c2ccccc2OC)c(O)c1`, the inhibition was 19.2% (inactive).

As to `CCOc1ccc(NC(=S)NC(=O)/C=C/c2ccc(OC)cc2)c([N+](=O)[O-])c1`, the inhibition is 63.1% (active).

For the compound `O=c1[nH]c2ccccc2n2c(-c3ccccc3)nnc12`, the inhibition is 101% (active).

Consider `COc1ccc(/C=N/Nc2nc3ccccc3o2)cc1OC`, for which the inhibition was -2.8% (inactive).

For the compound `COc1cc(/C=C(\C#N)C(=O)Nc2ccc3ccccc3c2)c([N+](=O)[O-])cc1OC`, the inhibition is 50.2% (inactive).

On to `CC(C)(C)c1ccc(CCC2OCC(CN3CCOCC3)O2)cc1` (stereo not given), for which the inhibition was -0.05% (inactive).

With `CCOC(=O)C1=NN(c2ccc(Cl)cc2)/C(=C/C2=NCCc3cc(OC)c(OC)cc32)S1`, the inhibition is 1.42% (inactive).

`O=C(N/N=C/c1ccc([N+](=O)[O-])o1)c1cccc(S(=O)(=O)N2CCOCC2)c1`: the inhibition was 5.84% (inactive).

Regarding `Cc1c(NC(=O)CN2C(=O)C(=O)N(Cc3ccccc3)C2=O)c(=O)n(-c2ccccc2)n1C`, the inhibition is 8.51% (inactive).

`N=C1/C(=C/c2cccn2-c2cccc([N+](=O)[O-])c2)C(=O)N=C2SC=CN12`: the inhibition is 64.6% (active).

`Cc1cc(NCc2cccnc2)no1`: the inhibition is -9.18% (inactive).

`CC(C)(C)c1ccc(NC(=O)COC(=O)CCc2nc3ccccc3c(=O)[nH]2)cc1`: the inhibition is 0.96% (inactive).

With `O=C(O)c1ccc2c(c1)C(=O)N(NC(=O)c1ccc(O)cc1)C2=O`, the inhibition was 12.9% (inactive).

For `Cn1c2ccccc2c(=O)c2c(=O)n(Cc3ccco3)c(COc3ccccc3)nc21`, the inhibition was 60% (active).

Consider `COC(=O)c1nc(NC(=O)c2ccc(F)cc2)n[nH]1`, for which the inhibition was -6.78% (inactive).
